# High-throughput results as filed in PubChem BioAssay.
# MbtI inh: blocks the Mycobacterium tuberculosis siderophore enzyme MbtI; P9WFX0; purified MbtI enzyme, fluorescence intensity read-out; inhibition, % (concentration not given with the values); hit rate 0.89% among 100,000; AID 493033; in the data active means inhibition mostly above about 56%, no sharp cut-off; inactive means mostly below about 77%
# Target sequence (P9WFX0 whole entry, looked up): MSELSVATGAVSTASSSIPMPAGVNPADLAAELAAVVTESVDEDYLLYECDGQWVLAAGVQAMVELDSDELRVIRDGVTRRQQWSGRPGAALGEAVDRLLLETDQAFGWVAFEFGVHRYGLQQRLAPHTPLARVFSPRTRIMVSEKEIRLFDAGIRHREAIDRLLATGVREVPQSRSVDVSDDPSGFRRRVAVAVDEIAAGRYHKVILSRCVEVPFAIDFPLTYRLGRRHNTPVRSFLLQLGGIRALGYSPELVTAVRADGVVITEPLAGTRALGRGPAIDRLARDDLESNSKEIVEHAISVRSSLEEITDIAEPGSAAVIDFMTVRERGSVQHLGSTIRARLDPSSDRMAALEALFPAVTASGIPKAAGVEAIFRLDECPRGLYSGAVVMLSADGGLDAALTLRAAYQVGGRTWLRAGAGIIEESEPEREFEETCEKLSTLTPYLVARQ
# AID504770: E. coli YBA685 growth inhibition, screen for V. cholerae RctB inhibitors. E. coli YBA685 rctB-dependent plasmid, OD600 growth, 3 h; stronger effect = lower value. z-score (test concentration not listed). hit rate 0.27% among 130,000; in the data active means z-score below about -2, passing the limit was not always enough
# Polio RdRp inh: inhibitors of poliovirus RNA polymerase binding and polymerization; poliovirus polymerase elongation, fluorescence polarization; stronger effect = lower value; hit rate 0.66% among 150,000; % elongation, % (compound at 16.7 µg/mL); P03300; AID 588519; in the data active means % elongation below about 90%
# MenB inh: inhibitors of Mycobacterium tuberculosis MenB enzyme; P9WNP5; MenB enzyme assay, absorbance read-out; inhibition, % (no concentration beside the values); hit rate 0.43% among 100,000; AID 540299; in the data active means inhibition above about 21%, passing the limit was not always enough
# Active calls of the source: *; · = no result given; ! = a repeat was not active. Sampled rows, rich in hits. Any-hit rate of the full collection: about 1.5%.
SMILES,MbtI inh,AID504770,Polio RdRp inh,MenB inh
CCOc1cc(CNc2ccc(O)cc2)ccc1OCc1ccc(Cl)cc1,·,·,80*,·
CCn1c(NCc2ccccc2)nc2ccccc21,2,0.4,100,38*
Cc1ccc(-n2nc(C)c3nc(CCC(=O)O)c(=O)n(C)c32)cc1,-2,0.3,102,6
CC(C)(C)OC(=O)N1CCC(c2nc3c(nnn3Cc3ccccc3Cl)c(=O)[nH]2)CC1,-10,0.35,104,-17
N#Cc1ccccc1NC(=S)NCc1ccccc1,1,2.2,95,-23
Cc1ccc(N=C2NN=C(c3ccccc3)C(C(=O)Nc3ccc4c(c3)OCO4)S2)cc1 (stereo not given),39,1.1,85*,-7
COC(=O)c1nnn(-c2nonc2N)c1CSC#N,74*,-0.05,102,5
CCOC(=O)/C(C#N)=C1\CCCCCN1,-4,0.1,103,·
Cc1ccc(C)n1-c1cc(Cl)ccc1C(=O)O,25,1.1,84*,-6
Cc1cc(C)c2c(n1)sc1c(SCC(=O)c3ccc(Br)cc3)ncnc12,-5,0.15,100,1
CCN(CC)S(=O)(=O)c1cccc(-n2sc3ccccc3c2=O)c1,100*,0.4,108,-19
CCCCN1C(=O)c2[nH]nc(-c3ccccc3O)c2C1c1cccc(O)c1 (stereo not given),-1,-1,102,1
C=CCn1c(CSCc2ccc(F)cc2)n[nH]c1=S,64*,1.5,97,-15
COc1cccc(C2=NN(C(=O)c3ccccc3Cl)C(c3ccco3)C2)c1 (stereo not given),15,1.2,99,-31
C=CCn1cn[nH]c1=S,61*,0,101,-7
Cc1sc2nc(CCl)[nH]c(=O)c2c1C,0,-0.5,98,·
COc1ccccc1NC(=O)c1c(N)n[nH]c1C,21,0.6,99,7
CCOc1ccc(N2C(=O)CC(N3CCCCC3CC)C2=O)cc1 (stereo not given),55*,-0.05,103,9
c1cc(OC2CCNCC2)cc(-n2cnnn2)c1,31,-0.4,105,-3
Cc1cnc(C(=O)N(CC(=O)Nc2cccc(C)c2C)CC2CCCO2)cn1 (stereo not given),-5,0.15,101,-11
O=C1c2c(O)ccc(O)c2C(=O)c2c(NCCNCCO)ccc(NCCNCCO)c21,-7,1.4,-53*,0
CCC(=O)Nc1cccc2cccnc12,6,1.4,102,-9
CC(Oc1ccc(C(=O)c2ccccc2)cc1)C(=O)NN (stereo not given),5,-0.4,100,-23
COc1ccc(-c2[nH]c(=S)nc(N)c2-c2nc3ccccc3n2C)cc1,16,-0.9,98,-36
O=C(CSc1nnc(-c2cccs2)o1)Oc1ccccc1,·,·,94,·
SMILES,MbtI inh,AID504770,Polio RdRp inh,MenB inh
Cn1cc(NC(=O)NC2CCCCC2)c2ccccc2c1=O,-5,1.2,22*,-25
COC(=O)c1c(C)[nH]c(C(=O)N2CCN(c3ccccc3)CC2)c1C,8,0.1,104,-2
CC1CN(c2nnc(-c3cccs3)c3ccccc23)CC(C)O1 (stereo not given),-6,-2.5*,105,2
CCOc1ccc(NC2=CC(=O)CCC2)cc1,-11,-1,101,3
CCc1ccc(C(=O)NCc2ccc3c(c2)OCO3)cc1,-14,0.05,103,1
CCOC(=O)CCSc1n[nH]c(=S)s1,85*,0.3,103,-22
COCc1nnc(NC(=O)C2CCN(C(=O)c3ccco3)CC2)s1,92*,0.7,93,-2
CC1(C)C=C(O)C(C2(O)C(=O)c3ccccc3C2=O)C(=O)C1 (stereo not given),·,-1,19*,-28
CCCn1c(=O)[nH][nH]c1=S,88*,-0.15,100,3
COC(=O)Cn1c(C(=O)OC)cc2c1ccn2-c1ccc(F)cc1,89,0.1,101,8
CCOC(=O)c1c(-c2ccc(C)o2)csc1NC(=S)NC(=O)N(C)C,85*,0.45,99,-65
CC1(C)CC(NC(=O)CCCC(=O)O)CC(C)(C)N1,-19,-0.2,102,-6
CCCCCOc1ccc(NC(=O)Cn2c(-c3cncs3)nc3ccccc32)cc1,·,·,89*,·
CN(C)/C=C1/C=C(c2ccccc2)OC1=S,80*,2.9,99,-168
CCOc1ccc(C(=O)c2ccccc2C(=O)O)cc1OCC,9,1.8,47*,6
Cn1c(=O)c(C2=NS(=O)(=O)c3ccccc3N2)c(O)c2ccccc21,-5,0,99,33*
Cc1cc(C)n(CCCO)c(=O)c1C#N,89,-2.9*,102,-27
COc1ccccc1NC(=S)Nc1ccccc1,0,-0.9,103,-16
CCOC(=O)c1sc2nc(C(F)(F)F)nn2c1C,·,-2.5*,·,·
C=C1c2c(Cl)ccc(O)c2C(O)=C2C(=O)[C@]3(O)C(O)=C(C(N)=O)C(=O)[C@@H](N(C)C)[C@@H]3[C@@H](O)[C@H]12,-54,-4.2*,102,4
CC(=O)NCCc1ccc(S(=O)(=O)Nc2ccc3ncn(C)c(=O)c3c2)cc1,80,-0.7,99,-41
COc1ccc(NC(=O)C(C)n2nnc3sc(-c4ccccc4)cc3c2=O)cc1Cl (stereo not given),·,·,76*,·
Cn1c(O)c(C=Nc2ccc(N3CCOCC3)c(Br)c2)c(=O)n(C)c1=S,-9,1.1,98,-26
CC(C#N)Sc1nnc(-c2cccs2)n1CC1CCCO1 (stereo not given),-3,-0.7,99,-44
O=C(c1cnoc1)c1cc(Cl)cc(Cl)c1O,-29,-0.4,101,·
SMILES,MbtI inh,AID504770,Polio RdRp inh,MenB inh
O=c1[nH][nH]c(=S)n1C1Cc2ccccc2C1,67*,-0.8,100,-1
CN(CC(=O)Nc1sc2c(c1C#N)CCC2)Cc1nc2ccccc2c(=O)[nH]1,-7,-1.6,59,-33
COC(=O)c1c(NC(=O)CCCOc2ccc(C(C)(C)C)cc2)sc2c1C(C(=O)OC)CC2 (stereo not given),·,·,62*,·
Cc1sc2nc[nH]c(=O)c2c1C,87*,-0.45,94,-9
COc1ccc(CCNC(=S)N2CCCC(C(F)(F)F)C2)cc1 (stereo not given),84*,-0.5,80*,-8
c1ccc2nc(Sc3ncn[nH]3)c(Sc3ncn[nH]3)nc2c1,·,0.35,85*,-16
NC1=NN=C(c2ccccc2)CS1,65*,-0.6,97,-57
C[C@H]1c2cccc(O)c2C(O)=C2C(=O)[C@]3(O)C(O)=C(C(N)=O)C(=O)[C@@H](N(C)C)[C@@H]3[C@@H](O)[C@@H]21,-15,-0.25,99,5
O=C(Nc1cccnc1Cl)C1CSC(c2ccncc2)=N1 (stereo not given),5,0.35,103,18
c1ccc(-n2nnnc2SSc2nnnn2-c2ccccc2)cc1,59*,-0.7,98,-24
N#CC1=C(SCC(=O)N(c2ccccc2)c2ccccc2)NC(=O)CC1c1ccco1 (stereo not given),·,1.3,·,·
N#Cc1cccc(NC(=O)Nc2ccc3c(c2)OCC(=O)N3Cc2ccccc2)c1,16,1.1,104,-31
CCn1c(CCC(=O)N2CCN(c3ccccn3)CC2)nc2cc(S(N)(=O)=O)ccc21,103,0.05,55*,-1
COC(=O)c1c(NC(=O)/C(C#N)=C/c2ccco2)sc(C)c1C,82*,0.3,95,-12
CC1CCC[S+](c2cc(O)ccc2O)C1 (stereo not given),101*,-0.85,101,7
CC(C)NCC(O)COc1cccc2ccccc12 (stereo not given),61,1.4,100*!,-17
CC(C)C(NC(=O)c1ccccc1)C(=O)O (stereo not given),-7,-0.65,100,-19
